From PubChem BioAssay
TRHR enhancer = TRH receptor (human) allosteric enhancement | TRHR cells, fluo-8 calcium fluorescence, EC20 TRH enhancement | enhancement, % at 2 µM | 0.66% of 360,000 active | P34981 | AID 493056; in the data active = enhancement above about 30%
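Enhancer read-out: after compound pinning and an initial kinetic agonist-mode read, an EC20 of TRH (10 nM final) was injected and fluo-8 calcium signal (Ex 480/Em 530) followed at 1 s/cycle for 100 cycles in TRHR-expressing cells.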
D1 PAM = potentiators of human D1 dopamine receptor; P21728; HEK293 TREx D1 cells, calcium flux, dopamine EC20 potentiation; potentiation, % at 10 µM; 0.036% of 360,000 active; in the data active = potentiation above about 30%
Target sequence (P21728 whole entry, looked up): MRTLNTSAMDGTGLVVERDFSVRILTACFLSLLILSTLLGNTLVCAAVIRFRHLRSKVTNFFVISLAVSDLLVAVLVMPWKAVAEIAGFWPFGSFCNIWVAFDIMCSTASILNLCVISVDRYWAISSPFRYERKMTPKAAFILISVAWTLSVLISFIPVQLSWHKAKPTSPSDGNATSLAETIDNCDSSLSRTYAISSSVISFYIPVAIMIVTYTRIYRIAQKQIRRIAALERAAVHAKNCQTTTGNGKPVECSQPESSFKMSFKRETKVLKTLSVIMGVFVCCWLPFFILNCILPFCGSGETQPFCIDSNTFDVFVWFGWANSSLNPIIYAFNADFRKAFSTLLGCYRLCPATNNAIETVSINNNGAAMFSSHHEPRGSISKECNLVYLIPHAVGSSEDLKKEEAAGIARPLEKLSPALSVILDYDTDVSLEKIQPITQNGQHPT
D1 ag = activates the human D1 dopamine receptor | P21728 | HEK293 T-REx D1 cells, calcium flux, agonist mode | activation, % at 2 µM | 1% of 360,000 active
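Agonism was scored from calcium flux recorded over 180 s (1 read/s) after pintool compound addition, following a 10-cycle baseline. Cells were inducible force-coupled HEK293 TREx D1, plated overnight at 30 C and loaded with no-wash calcium dye.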
D1 antagonist = blocks dopamine activation of the human D1 receptor | HEK293 TREx D1 cells, calcium flux, dopamine EC80; active compounds read low | activity change, negative = inhibition, % at 10 µM | 3.2% of 360,000 active | P21728; in the data active = activity change below about -30%
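Tetracycline-induced HEK293 T-REx cells with force-coupled D1 receptor were loaded with a no-wash calcium dye. Compound was added after a 10 s baseline and read kinetically for 180 s; EC80 dopamine was then added and calcium flux followed another 180 s.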
TRHR ag = TRH receptor (human) agonism; activation, % at 2 µM; TRHR cells, calcium flux fluo-8, FDSS agonist mode; 0.18% of 360,000 active; P34981
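Steps: seed TRHR cells overnight; add fluo-8 no-wash Ca dye, RT 30 min–1.5 h; record 10 s baseline; pin-transfer compounds; monitor fluorescence 1 cycle/s for the agonist window. Calcium increases flag candidate agonists.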
Of the large screens only hits and unclear results are named; the others gave an inactive call; ! = repeats disagree. Most compounds without a hit are left out; they make up all but 4.6% or so of the library. Cut-off read from the data, not from the text of the source, unless noted: active = activation above about 30%; inactive = the rest.

CCC(=O)N(CC)c1nc(-c2ccc(OC)cc2)cs1	D1 ag 113, D1 antagonist -47
COc1ccc(C2C(C(N)=O)=C(C)Nc3nc(CCCO)nn32)c(OC)c1 (configuration not stated)	none
COc1ccccc1CCN1COc2c(cc3c(C)c(C)c(=O)oc3c2C)C1	D1 antagonist -31.2
COc1ccc(CCNC(=O)CCCCn2c(=O)c3ccccc3n(Cc3cc(C)ccc3C)c2=O)cc1OC	none
COc1cc(-c2noc(-c3nnn(-c4ccc(Cl)cc4)c3C)n2)cc(OC)c1OC	D1 antagonist -33
COc1ccc(CCN(C)CC(O)COC(c2ccc(F)cc2)c2ccc(F)cc2)cc1OC (configuration not stated)	D1 ag 32.8
CCc1nn2c(-c3ccco3)ccnc2c1-c1ccccc1	none
O=c1oc2cc(O)ccc2cc1-c1nnc(Nc2ccccc2F)s1	TRHR enhancer 39, D1 ag 405, TRHR ag 187
COc1ccc(Cl)cc1N1CCN(CCNC(=O)Nc2ccccc2C)CC1	none
CCc1ccc(NC(=O)CSc2n[nH]c(C)c2[N+](=O)[O-])cc1	D1 antagonist -48
CC1CCCCC1NC(=O)COC(=O)c1c2c(nc3ccccc13)/C(=C/c1ccco1)CC2 (configuration not stated)	none
O=C1CC(c2cccc(O)c2)Oc2ccccc21 (configuration not stated)	D1 antagonist -32
O=S(=O)(c1ccc(Cl)cc1)N1CCN(S(=O)(=O)c2ccc3c(c2)OCCO3)CC1	none
CC(C)CC(O)C(=O)Nc1cc(C(F)(F)F)ccc1Cl (configuration not stated)	none
COc1ccc(S(=O)(=O)c2c(O)c3ccc(C(=O)Nc4ccccc4Cl)cc3[nH]c2=O)cc1	TRHR enhancer 31.8
CCCNC(=O)Cn1nc(-c2ccc(C)c(C)c2)c2cnc3ccc(F)cc3c21	none
Cc1c(C)n(Cc2ccc(F)cc2)c2ccc(C(=O)NCCCN3CCOCC3)cc12	D1 antagonist -37
CC(C)/C=C/C(=O)N1CCCC(N2CCN(c3ccccc3F)CC2)C1 (configuration not stated)	D1 antagonist -45.9
CCn1c(-c2ccc(S(=O)(=O)N3CCOCC3)cc2)csc1=Nc1ccc(C)c(Cl)c1	D1 antagonist -36.7
COc1cccc(N2CCN(C(=O)c3cccc(NC(=O)c4nsc5ccccc45)c3)CC2)c1	none
COc1ccc(C(=O)Nc2nc3ccc(OC)cc3s2)cc1	none
Cc1cc(NC(=O)CN(C)S(=O)(=O)c2ccc3c(c2)CCCC(=O)N3)ccc1Br	none
CCOc1ccccc1NCc1nnc2n1CCCCC2	none
CC(C)(C)n1nnnc1C(c1ccncc1)N1CCN(C2CCCCC2)CC1 (configuration not stated)	none
C=CCN(c1ccccc1)S(=O)(=O)c1cccc(C(=O)OCC(=O)NC2CC2)c1	D1 antagonist -33.6
COCCOC(=O)C1=C(C)N=C2SCCC(=O)N2C1c1ccc(OCc2ccccc2)c(OC)c1 (configuration not stated)	none
COc1ccc(CNC(=O)CCc2c(C)c3cc4c(C)c(C)oc4cc3oc2=O)cc1	D1 antagonist -36
CSc1cccc(NC(=S)NCCCN2CCN(c3ccc(F)cc3)CC2)c1	D1 antagonist -76
CCN(CC)CCOC(=O)c1ccc(NC(=O)CCCN2C(=O)S/C(=C/c3ccc(OC)cc3)C2=S)cc1	D1 antagonist -64.9
CC(C)Oc1ccccc1OCCCOc1cccc2cccnc12	D1 antagonist -48.4
Cc1cnc2c3c(cc(Cl)c2c1)-c1ccccc1S(=O)(=O)N3	none
COc1ccccc1NC(=O)C/C(C)=N/NC(=O)c1ccccn1	D1 antagonist -37.7
COc1ccc(C(=O)C(C)OC(=O)CCN2C(=O)C3CC=CCC3C2=O)cc1 (configuration not stated)	D1 antagonist -35
COc1ccc(CNC(=O)C(c2ccco2)N(C(=O)Cc2cccs2)c2cccnc2)cc1 (configuration not stated)	D1 antagonist -35
O=C(CSc1nnc(-c2ccc(F)cc2)o1)N1CCCc2ccccc21	none
O=C(CCSc1nnc2ccc3ccccc3n12)Nc1ccc(F)cc1	none
COc1ccc(S(=O)(=O)c2cn(C)c3ccc(C)cc3c2=O)cc1	none
CCCCn1cc(S(=O)(=O)c2ccccc2)c(=O)c2cc(F)c(N3CCC(C)CC3)cc21	none
Cc1c(Cl)ccc2c1NC(=O)[C@]21N[C@@H](Cc2ccccc2)[C@H]2C(=O)N(c3ccc(F)cc3)C(=O)[C@H]21	D1 ag 34
O=C(C[n+]1cc(-c2ccc(Cl)cc2)n2c1CCC2)N1c2ccccc2Sc2ccccc21	none
Cc1nnc2n(c1=O)C(CS(=O)(=O)c1ccc3ccccc3c1)CS2 (configuration not stated)	TRHR enhancer 32.7
CCc1ccc(NC(=O)c2ccc3c(=O)n4nc(Nc5ccccc5C)sc4nc3c2)cc1	none
COP(=O)(OC)c1nc(-c2ccc([N+](=O)[O-])cc2)oc1N1CCCCC1	D1 ag 49
O=C(CC1C(=O)NCCN1C(=O)Nc1ccc(Cl)cc1)Nc1ccc(F)cc1 (configuration not stated)	D1 antagonist -51
Cc1ccc(-c2ccc(CCC(=O)O)n2-c2ccc(C(C)C)cc2)cc1	none
O=C(NCCc1ccc(Cl)cc1)c1ccc(CS(=O)(=O)Cc2ccccc2F)o1	none
NCC12CC3CC(C1)CC(c1ccc(Cl)cc1)(C3)C2	D1 ag 38.5
CCN(CC)S(=O)(=O)c1ccc2c(c1)c(=O)c(C(=O)N1CCN(c3cccc(C)c3)C(C)C1)cn2C (configuration not stated)	none
CCOCc1c(C(=O)N2CCN(CC(=O)Nc3ccc(F)cc3)CC2)oc2ccccc12	D1 antagonist -34
O=C(CCN=C1NS(=O)(=O)c2ccccc21)OCC(=O)c1ccccc1	none
O=C(Nc1c(-c2ccccc2)nc2ccccn12)c1ccccc1F	D1 antagonist -75.1!
COc1cc2c(=O)n(CC3CCCO3)c(=O)n(CC(=O)Nc3cccc(Cl)c3)c2cc1OC (configuration not stated)	D1 antagonist -44
O=C(NCCc1ccccc1)c1cccc(S(=O)(=O)NCc2ccccc2)c1	none
CN1CCN(S(=O)(=O)c2ccc(NC(=O)COc3ccccc3Cl)cc2)CC1	D1 antagonist -52.7
O=c1[nH]c2ccc(NCc3ccc(-c4ccc(Cl)cc4)o3)cc2[nH]1	none
O=C(COC(=O)CCC(=O)c1ccc(F)cc1)Nc1cccc(S(=O)(=O)N2CCOCC2)c1	TRHR enhancer 33
CCCCOc1ccc(/C(O)=C2/C(=O)C(=O)N(Cc3cccnc3)C2c2ccncc2)c(C)c1 (configuration not stated)	D1 antagonist -56
COc1ccc(Nc2ncnc3onc(C)c23)cc1Cl	none
CCCC(=O)N1CCN(c2ccc(NC(=O)c3ccc(Br)o3)cc2)CC1	D1 antagonist -43
O=S(=O)(c1cnc[nH]1)N1CCCCCC1	D1 antagonist -45.2
